Consider 29 compounds from PubChem BioAssay AID1851 (National Center for Advancing Translational Sciences (NCATS), 2009).

Screen size: about 16,000 compounds; about 5,100 (32%) were called active. Another 25% or so got no clear call; they are omitted. The list shows a part of the results. Values without a mark were called inactive. The call rests on the fitted dose curve; in most records, active means well fitted curve in the direction sought with a large enough effect; inconclusive means small, poorly fitted or top-dose-only effect, or effect the other way; inactive means no such curve, though single readings can be large or run the other way.
On the % scale 0 is the no-effect control and ±100 the full control effect.

Chain of Cytochrome P450 3A4 (Homo sapiens) (P08684 whole entry, looked up): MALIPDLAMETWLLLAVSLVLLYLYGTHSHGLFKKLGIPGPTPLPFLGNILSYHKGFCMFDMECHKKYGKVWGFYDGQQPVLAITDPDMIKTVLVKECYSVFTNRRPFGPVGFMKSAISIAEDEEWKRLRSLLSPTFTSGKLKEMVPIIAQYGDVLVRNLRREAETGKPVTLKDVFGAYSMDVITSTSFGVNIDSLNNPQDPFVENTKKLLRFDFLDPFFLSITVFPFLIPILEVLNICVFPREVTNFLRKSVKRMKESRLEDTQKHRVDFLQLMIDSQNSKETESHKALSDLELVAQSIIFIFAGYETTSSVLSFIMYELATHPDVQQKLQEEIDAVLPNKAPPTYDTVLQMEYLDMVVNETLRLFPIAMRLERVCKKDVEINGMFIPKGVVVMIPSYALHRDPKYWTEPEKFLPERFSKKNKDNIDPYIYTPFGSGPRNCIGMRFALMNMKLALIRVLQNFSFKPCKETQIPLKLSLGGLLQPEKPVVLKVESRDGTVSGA

The assay concerns the target Cytochrome P450 3A4 (Homo sapiens) (UniProt P08684). The assay can be described thus: Cytochrome panel assay with activity outcomes. As to conditions: recombinant CYP, pro-luciferin dealkylation, luminescence, p450-cyp3a4; series mostly up to 57.1 µM.
As to `CC(C)CC(=O)Nc1ccccc1-c1nnn(CC(=O)N2CCc3ccccc3C2)n1`, the AC50 result is “inactive”.

Turning to `N#CCCn1c(=O)c(-c2ccc(Cl)cc2)nc2cnc(Oc3cccc(Cl)c3)nc21`, the AC50 result was “inactive”.

For `OC[C@@H]1O[C@@H](n2cnc3c(NC4CCCC4)ncnc32)[C@@H](O)[C@H]1O`, the AC50 entry is “inactive”.

As for `O=C(CSc1nccn1-c1ccccc1)c1ccc(Cl)cc1`, the AC50 is 10 µM (active).

On to `O=C(O)[C@@H]1CCCN1Cc1ccc2c(c1)OCO2`, for which the activity, negative = inhibition is -11.9% [at 11.4 µM].

`CCCCNC(=O)CCn1c(=S)[nH]c2cc3c(cc2c1=O)OCO3`: the AC50 was 3.98 µM (active).

For `COC(=O)N1CCC2(CC1)CN(C(=O)Nc1ccccc1)C2`, the AC50 entry is “inactive”.

Consider `Cc1cc2cc3c(C)cc(=O)oc3c(C)c2o1`, for which the AC50 was 3.98 µM (active).

For the compound `CC1CCCC(C)N1C(=O)C1CC(c2ccc(F)cc2)=NO1` (centres undefined), the AC50 is 11.2 µM (active).

Consider `CSc1nnc(-c2ccc(Cl)cc2Cl)o1`, for which the AC50 entry is “inactive”.

For `O=S(=O)(NCc1cccnc1)c1ccc(Cl)nc1`, the activity, negative = inhibition was 5.89% [at 2.29 µM].

`N#Cc1cccc(NC(=O)N2CC[C@@]3(CCCN(C(=O)c4cccc(F)c4)C3)C2)c1`: the AC50 was 10 µM (active).

Regarding `Cc1nc(-c2c(C(F)(F)F)noc2-c2ccc(O)cc2O)cs1`, the AC50 is 0.501 µM (active).

In the case of `CCN(CC)C(=O)Cn1cnc([N+](=O)[O-])n1`, the AC50 entry is “inactive”.

With `O=C(O)c1cccc(CN2CCCCC2)c1`, the activity, negative = inhibition was -0.758% [at 11.4 µM].

As to `CCOC(=O)c1c(NC(=O)CCc2ccc(CC)o2)sc(C)c1C`, the AC50 is 12.6 µM (active).

For `C[n+]1ccccc1/C=N\O`, the AC50 entry was “inactive”.

With `Cc1ccc(/C=C/C2=Cc3c(sc(NC(=O)CSc4n[nH]c(N)n4)c3C#N)C(C)(C)C2)o1`, the AC50 was 14.1 µM (active).

For `COc1ccc(/C=N/NC(=O)c2ccccc2)cc1CN1CCN(c2ccc(F)cc2)CC1`, the AC50 result was “inactive”.

On to `COc1ccccc1N1CCN(CCN(C(=O)C2CCCCC2)c2ccccn2)CC1`, for which the AC50 is 3.98 µM (active).

For `O=[N+]([O-])C(/C=C(\Cl)[N+](=O)[O-])=C1N(Cc2ccc(Cl)nc2)CCN1Cc1ccc(Cl)nc1`, the half-maximal activity concentration (AC50) is 14.1 µM (active).

With `O=C(COc1ccc2ccccc2c1)N1CCN(C(=O)c2cccnc2)CC1`, the AC50 is 8.91 µM (active).

Turning to `CC1CCCC(C)N1CCNC(=O)Cn1nc(-c2ccccc2)ccc1=O` (centres undefined), the AC50 result is “inactive”.

Regarding `COC(=O)C1CC1C(NC(=O)[C@@H]1CCCN1)c1ccccc1` (some centres undefined), the AC50 was 12.6 µM (active).

Turning to `O=C(O)c1ccccc1C(=O)NCc1ccc(F)cc1`, the AC50 result is “inactive”.

For `CCCN1C(=O)C(Cc2nc3ccccc3c(=O)n2C)c2ccccc21` (centres undefined), the AC50 is 7.94 µM (active).

As for `Cc1nc([N+](=O)[O-])c(N2CCN(C)CC2)n1Cc1ccccc1`, the AC50 result is “inactive”.

`O=C(O)c1nn(-c2ccc(Cl)cc2)c2c1C(=O)c1ccccc1C2=O`: the activity, negative = inhibition is -4.55% [at 11.4 µM].

As to `Cc1ccc2c(CC(=O)OCc3cc(=O)n4c(n3)sc3ccccc34)coc2c1`, the AC50 was 7.94 µM (active).

Usually AC50 stands for the midpoint of the concentration-response curve, whichever way the signal moves.
